From PubChem BioAssay AID504863 (Sanford-Burnham Center for Chemical Genomics, 2011)
The other results are listed elsewhere or left out. Values without a mark were called inactive. The source made the active and inactive calls.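 Rule for the calls: active = inhibition averaging 50% or more, tested at 20 µM; inactive = the rest.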

System: diaphorase (Clostridium kluyveri)
Test: diaphorase inhibitors and chemical oxidizers, confirmation, counter-screen for P. falciparum G6PD inhibitor project, biochemical, fluorescence intensity, 30 µM NADPH (AID 504863);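 note: 0% = DMSO with enzyme and 100% = DMSO wells lacking diaphorase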
Conditions: Diaphorase/resazurin coupled assay, resorufin fluorescence, at 20 µM, stronger effect = higher value

Structure (SMILES)	inhibition
O=C(Nc1nnc(S(=O)(=O)N2CCOCC2)s1)c1cccc(Br)c1	48.1%
CC(C)(C)NC(=O)COc1ccc(CNc2ccc3[nH]c(=O)[nH]c3c2)cc1	12.2%
O=C(CN1CCN(c2ccc(O)cc2)CC1)Nc1cc(S(=O)(=O)N2CCOCC2)ccc1Cl	7.17%
OCCN1CCN(C(=S)c2ccc(-c3ccccc3)cc2)CC1	2.65%
COc1cccc(C(=O)Nc2nnc(S(=O)(=O)N(C)c3ccccc3)s2)c1	56.8% (active)
Cc1ccnc(-n2sc3ccccc3c2=O)n1	-26.9%
COc1ccc(CCn2c(NN=C3CCCC3)nc3c2c(=O)[nH]c(=O)n3C)cc1	-4.07%
O=C1C=CC(=O)N1c1ccc(N2CCCCC2)cc1	-16.6%
Cc1cccc(C(=O)Nc2nnc(S(=O)(=O)N3CCCCCC3)s2)c1	36.1%
C=CCc1ccccc1OCC(=O)N/N=C/c1ccccc1OCC	43.5%
Cc1ccc(NC(=O)Cn2sc3ccccc3c2=O)cc1	11.3%
COc1ccc(CC(=O)NCC(=O)N/N=C/c2cc(Br)ccc2OC)cc1	70.8% (active)
COc1cccc(C(=O)Nc2nnc(S(=O)(=O)N3CCOCC3)s2)c1	54.9% (active)
c1ccc(-c2cn3c(n2)CCc2ccc4cccnc4c2-3)cc1	45%
Cc1ccc(/C=C/C(=O)Nc2ccc([N+](=O)[O-])c(NC(=O)/C=C/c3ccc(C)o3)c2)o1	-7.03%
CCOC(=O)C1=C(c2ccc(OC)cc2)C(=O)c2ccccc2C1=O	85.7% (active)

Structure (SMILES)	inhibition
O=C(Nc1nnc(S(=O)(=O)N2CCCCCC2)s1)c1cccc(Br)c1	41.6%
CCN1CCCC1CNC(=O)c1ccc2c(c1)NC(=O)/C(=C\c1ccccc1F)S2 (stereo unspecified)	-9.58%
CCSc1nnc(NC(=O)c2ccc(C)cc2)s1	56.5% (active)
COc1ccc(OCc2nnc3n2N=C(c2ccccc2)C(CC(=O)O)S3)cc1 (stereo unspecified)	1.64%
Cn1c(-c2sccc2OCc2cccc(C(F)(F)F)c2)n[nH]c1=S	10.1%
COc1c(O)ccc2c1CN1CCc3cc4c(cc3C1C2)OCO4 (stereo unspecified)	8.58%
O=[N+]([O-])c1c(NCCO)cc(Sc2nc3ccccc3s2)c2nonc12	0.96%
O=C(Nc1nc(-c2ccncc2)cs1)C1COc2ccccc2O1 (stereo unspecified)	-24.7%
COc1cccc(C(=O)Nc2nnc(S(=O)(=O)N3CCCCC3)s2)c1	57% (active)
CCOc1ccccc1/C=N/NC(=O)CNC(=O)COc1ccccc1	88.1% (active)
COc1ccc2c(c1)c(=Cc1ccc(N(C)C)cc1)c1cc(-c3ccccc3)[n+](C)n12	15.6%
O=c1[nH]c2ccccc2n2c(-c3ccccc3)nnc12	15.9%
O=C1/C(=C\c2ccc([N+](=O)[O-])cc2)CS(=O)(=O)C/C1=C/c1ccc([N+](=O)[O-])cc1	-12.8%
CCN(CC)c1ccc2oc(=O)c(C)nc2c1	62.5% (active)
O=C(NC1=CC(=O)c2ccccc2C1=O)c1ccccc1	60.6% (active)
